Results reported in PubChem BioAssay.
Activity calls are given as the source filed them.

Tests used:
[1] = small molecules captured by biotinylated probe aFSTL3 – biochemical, small-molecule microarray, fluorescence 635/667, stem cell growth factor project, primary screen (AID 1064); conditions: higher = more signal;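 note: measures binding of the biotinylated anti-FSTL3 antibody to printed compounds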
[2] = binders from COS7 lysate, DM2A8 probe, primary screen, torsin A project, cell lysate, small-molecule microarray, fluorescence 635/667 (AID 1065); conditions: higher = more signal, COS7 lysate expressing mutant human TOR1A
[3] = small molecules captured by biotinylated probe aFGF2 – biochemical, small-molecule microarray, fluorescence 635/667, stem cell growth factor project, primary screen (AID 1067); conditions: higher = more signal;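 note: measures binding of biotinylated aFGF2 protein to printed compounds on slides; z-score merges feature fluorescence and signal-to-noise across triplicate slides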
[4] = small molecules captured by biotinylated probe aFGF10 – biochemical, small-molecule microarray, fluorescence 635/667, stem cell growth factor project, primary screen (AID 1071); conditions: higher = more signal;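 note: score merges 667 nm spot intensity and signal to noise from triplicate slides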
[5] = molecular target: Neurogenic locus notch homolog protein 2 (Homo sapiens) (UniProt Q04721); assay: small molecules binding Notch2 protein – biochemical, small-molecule microarray, 635 nm fluorescence, stem cell growth factors, primary screen (AID 1073); conditions: higher = more signal
[6] = molecular target: Pro-neuregulin-1, membrane-bound isoform (Homo sapiens) (UniProt Q02297); assay: small molecules binding neuregulin-1 protein – biochemical, small-molecule microarray, fluorescence 635/667, psychiatric disease protein project, primary screen (AID 1075); conditions: NRG1 binding, 635 nm fluorescence, higher = more signal;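 note: score combines 667 nm spot fluorescence with signal to noise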
[7] = tested on: Neuregulin-1 EGF-like domain; assay: small molecules binding NRG1 EGF domain – biochemical, small-molecule microarray, 635 nm fluorescence, primary screen (AID 1081); conditions: higher = more signal;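 note: binding of the protein to compounds printed on small-molecule microarray slides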
[8] = FRG1 expression reporter modulators in myotubes – cell-based, C2C12 myotubes, firefly/Renilla luciferase, luminescence, FRG1 inhibition for FSHD, primary screen (AID 1084); conditions: FRG1 promoter luciferase, higher = more signal, called active from +8 up or from −8 down
[9] = small molecules captured by biotinylated probe aFST – biochemical, small-molecule microarray, fluorescence 635/667, stem cell growth factor project, primary screen (AID 1086); conditions: higher = more signal;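 note: score merges 667 nm fluorescence with signal-to-noise of each printed compound spot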
[10] = binders of probe aHhip on microarray, primary screen, stem cell growth factor project, biochemical, small-molecule microarray, fluorescence 635/667 (AID 1087); conditions: higher = more signal;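 note: score merges spot fluorescence at 667nm with spot signal to noise ratio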
[11] = tested on: PRMT1 (protein arginine N-methyltransferase 1); assay: small molecules binding arginine methyltransferase PRMT1 – biochemical, small-molecule microarray, 635 nm fluorescence, primary screen (AID 1088); conditions: higher = more signal;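 note: binding of Prmt1 protein to compounds spotted on small-molecule microarray slides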
[12] = growth effects on S. cerevisiae YJM789 – YJM789 clinical isolate, OD600, 24 h, basal, primary screen (AID 1089); conditions: higher = more signal, called active from +8 up or from −8 down;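 note: growth of clinical yeast isolate S. cerevisiae YJM 789 seeded 1000 cells per well; test concentration not given here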
[13] = S. pombe growth modifiers, basal conditions – strain 972, OD600, 24 h, no modulator, primary screen (AID 1090);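 note: basal condition with compound alone and no growth modifier present; test concentration not given here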; conditions: S. pombe 972 growth, higher = more signal, called active from +8 up or from −8 down
[14] = budding yeast growth modifiers under rapamycin – strain BY4716, OD600, 96 h, primary screen (AID 1091); note: test concentration not given here; conditions: S. cerevisiae BY4716 + rapamycin, higher = more signal, called active from +8 up or from −8 down
[15] = molecular target: Torsin-1A-interacting protein 2 (Homo sapiens) (UniProt Q8NFQ8); assay: small molecules binding lysate-expressed LULL1 – cell lysate, human LULL1 lysate, 635/667 nm fluorescence, primary screen (AID 1092); conditions: small-molecule microarray, hLULL1 lysate binding, 635 nm fluorescence; higher = more signal;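 note: probe is lysate of COS7 cells overexpressing human LULL1; score merges per-feature 667 nm fluorescence with signal-to-noise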
[16] = optical density change of DRC41 E. coli – strain DRC41, OD650, 24 h, E. coli filamentation project, primary screen (AID 1093);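 note: MC1000 strain lacking acrAB efflux and sulA so SOS filamentation is blocked; test concentration not given here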; conditions: E. coli DRC41 growth, higher = more signal, called active from +8 up or from −8 down
[17] = probe aLefty2 binding to arrayed compounds – biochemical, biotinylated probe, 635/667 nm fluorescence, primary screen (AID 1094); conditions: small-molecule microarray, higher = more signal;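 note: score merges spot fluorescence near 667 nm with spot signal-to-noise ratio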
[18] = tested on: Noggin (protein binding on small-molecule microarray); assay: small molecules binding Noggin protein – biochemical, 635/667 nm fluorescence, primary screen (AID 1095); conditions: 635 nm fluorescence, higher = more signal;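 note: score merges 667 nm feature fluorescence with signal to noise over triplicate slides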
[19] = molecular target: Neurogenic locus notch homolog protein 3 (Homo sapiens) (UniProt Q9UM47); assay: small molecules binding NOTCH3 protein – biochemical, 635/667 nm fluorescence, primary screen (AID 1096); conditions: small-molecule microarray, 635 nm fluorescence, higher = more signal
[20] = probe aEGFR binding to arrayed compounds – biochemical, biotinylated probe, 635/667 nm fluorescence, primary screen (AID 1097); conditions: small-molecule microarray, higher = more signal;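 note: probe is a biotinylated anti-EGFR antibody binding compounds printed on slides; score combines fluorescence near 667 nm and signal to noise of each spot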

Chain of Pro-neuregulin-1, membrane-bound isoform (Homo sapiens) (Q02297 whole entry, looked up, the tested form may be a part, canonical isoform): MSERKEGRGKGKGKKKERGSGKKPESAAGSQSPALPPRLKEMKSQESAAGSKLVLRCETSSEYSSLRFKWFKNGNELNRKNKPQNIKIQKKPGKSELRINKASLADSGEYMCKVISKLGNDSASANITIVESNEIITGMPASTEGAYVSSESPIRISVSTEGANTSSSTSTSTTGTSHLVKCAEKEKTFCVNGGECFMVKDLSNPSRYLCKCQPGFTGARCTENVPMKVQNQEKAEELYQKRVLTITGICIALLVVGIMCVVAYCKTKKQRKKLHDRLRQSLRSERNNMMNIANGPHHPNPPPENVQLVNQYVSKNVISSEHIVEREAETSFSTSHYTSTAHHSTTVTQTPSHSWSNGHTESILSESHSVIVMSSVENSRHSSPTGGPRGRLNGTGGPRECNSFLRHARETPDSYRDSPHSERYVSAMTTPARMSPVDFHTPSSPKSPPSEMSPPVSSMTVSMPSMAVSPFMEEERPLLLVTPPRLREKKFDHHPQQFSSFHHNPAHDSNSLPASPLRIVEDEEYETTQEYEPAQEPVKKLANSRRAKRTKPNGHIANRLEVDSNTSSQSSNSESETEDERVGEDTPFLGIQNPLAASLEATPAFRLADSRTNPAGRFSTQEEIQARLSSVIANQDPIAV
Chain of Torsin-1A-interacting protein 2 (Homo sapiens) (Q8NFQ8 whole entry, looked up): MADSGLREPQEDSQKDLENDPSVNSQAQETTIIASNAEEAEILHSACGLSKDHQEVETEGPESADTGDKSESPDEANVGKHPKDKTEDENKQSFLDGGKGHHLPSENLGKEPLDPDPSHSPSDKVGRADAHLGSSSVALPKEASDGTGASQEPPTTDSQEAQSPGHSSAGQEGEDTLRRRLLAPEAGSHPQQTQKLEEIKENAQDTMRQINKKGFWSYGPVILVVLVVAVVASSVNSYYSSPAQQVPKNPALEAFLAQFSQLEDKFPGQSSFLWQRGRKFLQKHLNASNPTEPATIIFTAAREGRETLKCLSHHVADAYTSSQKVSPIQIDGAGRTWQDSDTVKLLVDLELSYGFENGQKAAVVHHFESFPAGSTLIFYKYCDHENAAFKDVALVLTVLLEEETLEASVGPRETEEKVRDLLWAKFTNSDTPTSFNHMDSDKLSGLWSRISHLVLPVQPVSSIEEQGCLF
Chain of Neurogenic locus notch homolog protein 2 (Homo sapiens) (Q04721 whole entry, looked up, canonical isoform): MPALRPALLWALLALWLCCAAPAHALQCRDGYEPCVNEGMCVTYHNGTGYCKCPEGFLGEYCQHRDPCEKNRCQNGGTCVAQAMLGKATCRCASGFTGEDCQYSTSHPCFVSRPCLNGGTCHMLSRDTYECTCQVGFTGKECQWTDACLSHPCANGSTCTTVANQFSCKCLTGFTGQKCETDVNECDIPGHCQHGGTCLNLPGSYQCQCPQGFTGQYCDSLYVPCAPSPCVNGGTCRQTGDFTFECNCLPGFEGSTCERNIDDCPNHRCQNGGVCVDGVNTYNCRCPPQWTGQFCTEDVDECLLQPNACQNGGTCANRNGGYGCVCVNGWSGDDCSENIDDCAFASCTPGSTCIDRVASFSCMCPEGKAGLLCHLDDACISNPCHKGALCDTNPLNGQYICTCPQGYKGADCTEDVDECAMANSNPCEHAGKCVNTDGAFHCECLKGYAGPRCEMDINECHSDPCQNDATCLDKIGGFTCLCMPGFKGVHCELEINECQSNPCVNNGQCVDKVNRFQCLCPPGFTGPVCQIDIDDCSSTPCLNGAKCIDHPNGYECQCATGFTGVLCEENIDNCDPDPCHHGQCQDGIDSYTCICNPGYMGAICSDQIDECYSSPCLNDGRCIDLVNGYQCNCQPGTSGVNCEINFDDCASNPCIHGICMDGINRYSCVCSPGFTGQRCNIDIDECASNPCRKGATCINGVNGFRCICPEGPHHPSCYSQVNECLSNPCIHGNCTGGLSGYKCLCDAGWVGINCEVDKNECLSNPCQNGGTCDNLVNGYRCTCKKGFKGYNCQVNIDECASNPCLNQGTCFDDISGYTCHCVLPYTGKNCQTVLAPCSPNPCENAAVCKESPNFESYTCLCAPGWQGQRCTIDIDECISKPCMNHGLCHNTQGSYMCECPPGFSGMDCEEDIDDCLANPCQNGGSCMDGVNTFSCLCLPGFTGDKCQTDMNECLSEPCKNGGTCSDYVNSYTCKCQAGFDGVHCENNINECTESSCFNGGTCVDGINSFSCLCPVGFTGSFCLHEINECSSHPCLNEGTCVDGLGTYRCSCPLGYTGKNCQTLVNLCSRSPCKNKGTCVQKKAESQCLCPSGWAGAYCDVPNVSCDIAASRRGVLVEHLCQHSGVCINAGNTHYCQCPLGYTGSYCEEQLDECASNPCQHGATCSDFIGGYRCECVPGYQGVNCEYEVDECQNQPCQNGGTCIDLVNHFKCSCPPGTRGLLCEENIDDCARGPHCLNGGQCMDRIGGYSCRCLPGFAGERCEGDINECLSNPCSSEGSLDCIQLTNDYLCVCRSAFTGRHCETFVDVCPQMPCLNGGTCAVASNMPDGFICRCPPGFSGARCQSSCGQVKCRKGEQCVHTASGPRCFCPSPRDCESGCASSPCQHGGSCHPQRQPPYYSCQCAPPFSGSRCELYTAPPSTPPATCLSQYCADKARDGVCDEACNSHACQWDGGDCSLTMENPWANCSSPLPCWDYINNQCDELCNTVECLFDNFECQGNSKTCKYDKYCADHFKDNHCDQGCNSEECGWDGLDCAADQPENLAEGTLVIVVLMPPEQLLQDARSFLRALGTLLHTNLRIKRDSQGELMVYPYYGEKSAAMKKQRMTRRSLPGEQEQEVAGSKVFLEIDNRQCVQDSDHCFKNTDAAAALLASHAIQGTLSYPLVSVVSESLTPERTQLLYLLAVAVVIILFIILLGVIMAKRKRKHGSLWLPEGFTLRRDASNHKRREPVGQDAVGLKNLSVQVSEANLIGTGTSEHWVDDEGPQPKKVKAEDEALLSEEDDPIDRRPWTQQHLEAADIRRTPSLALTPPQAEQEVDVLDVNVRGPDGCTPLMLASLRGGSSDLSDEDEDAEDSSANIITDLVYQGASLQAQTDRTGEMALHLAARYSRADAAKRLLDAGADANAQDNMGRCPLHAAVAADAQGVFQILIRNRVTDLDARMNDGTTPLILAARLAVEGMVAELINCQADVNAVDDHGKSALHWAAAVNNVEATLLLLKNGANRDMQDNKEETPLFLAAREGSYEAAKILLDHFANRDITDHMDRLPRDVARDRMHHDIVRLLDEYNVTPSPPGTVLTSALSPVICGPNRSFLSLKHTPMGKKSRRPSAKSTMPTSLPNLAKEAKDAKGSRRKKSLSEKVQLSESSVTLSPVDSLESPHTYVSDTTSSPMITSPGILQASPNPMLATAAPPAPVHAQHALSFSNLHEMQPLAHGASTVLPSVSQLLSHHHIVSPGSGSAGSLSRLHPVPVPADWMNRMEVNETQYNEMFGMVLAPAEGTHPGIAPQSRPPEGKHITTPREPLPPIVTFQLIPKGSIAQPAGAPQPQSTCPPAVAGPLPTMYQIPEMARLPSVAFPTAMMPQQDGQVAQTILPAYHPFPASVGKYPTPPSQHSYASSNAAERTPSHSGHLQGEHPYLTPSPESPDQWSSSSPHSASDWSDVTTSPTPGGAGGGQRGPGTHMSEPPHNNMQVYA

C=C[C@@H](COC(C)=O)N(Cc1ccccc1[N+](=O)[O-])S(=O)(=O)c1ccc(Br)cc1
composite z-score [1]: 0.0537
composite z-score [2]: 0.98
composite z-score [3]: 0.033
composite z-score [4]: 0.372
composite z-score [5]: 1.01
composite z-score [6]: 0.939
composite z-score [7]: 0.974
z-score [8]: -3.14 (inactive)
composite z-score [9]: 0.399
composite z-score [10]: 0.0524
composite z-score [11]: 0.61
z-score [12]: -3.84 (inactive)
z-score [13]: -2.76 (inactive)
z-score [14]: -0.748 (inactive)
composite z-score [15]: 1.43
z-score [16]: 1.91 (inactive)
composite z-score [17]: -0.297
composite z-score [18]: 1.1
composite z-score [19]: 0.945
composite z-score [20]: 0.212

CCCNC(=O)[C@@]1(c2ccc([N+](=O)[O-])cc2)CC(=O)N(CC23CC4CC(CC(C4)C2)C3)[C@@H]1c1ccc(CO)cc1
composite z-score [1]: -0.271
composite z-score [2]: 0.515
composite z-score [3]: 0.0422
composite z-score [4]: 0.303
composite z-score [5]: 0.143
composite z-score [6]: 0.582
composite z-score [7]: 0.791
z-score [8]: -1.75 (inactive)
composite z-score [9]: 1.13
composite z-score [10]: 0.358
composite z-score [11]: 0.89
z-score [12]: -0.057 (inactive)
z-score [13]: -0.403 (inactive)
z-score [14]: 4.67 (inactive)
composite z-score [15]: 0.907
z-score [16]: 0.156 (inactive)
composite z-score [17]: 0.164
composite z-score [18]: 0.701
composite z-score [19]: 0.305
composite z-score [20]: 0.105

CCOC(=O)[C@H]1C[C@H]2O[C@@]23C[C@H]1C(=O)N1CCCC1[C@@H]3O[Si](C)(C)C(C)(C)C (stereo not given in full)
composite z-score [1]: -0.328
composite z-score [2]: -0.537
composite z-score [3]: -0.104
composite z-score [4]: -0.101
composite z-score [5]: -0.547
composite z-score [6]: -0.333
composite z-score [7]: -0.76
z-score [8]: -0.184 (inactive)
composite z-score [9]: 0.0204
composite z-score [10]: 0.0274
composite z-score [11]: 0.105
z-score [12]: -0.938 (inactive)
z-score [13]: -3.58 (inactive)
z-score [14]: -1.12 (inactive)
composite z-score [15]: -0.0341
z-score [16]: -0.788 (inactive)
composite z-score [17]: 0.807
composite z-score [18]: 0.478
composite z-score [19]: -0.288
composite z-score [20]: -0.149

COC(=O)C[C@H]1O[C@]2(C(=O)N(Cc3ccccc3)c3ccc(NC(C)=O)cc32)[C@@H](C)[C@@H]1[Si](C)(C)c1ccc(OC)cc1
composite z-score [1]: -0.383
composite z-score [2]: -0.148
composite z-score [3]: -0.0543
composite z-score [4]: 0.489
composite z-score [5]: 1.12
composite z-score [6]: 0.264
composite z-score [7]: 0.882
z-score [8]: -1.98 (inactive)
composite z-score [9]: 0.113
composite z-score [10]: -0.273
composite z-score [11]: 0.994
z-score [12]: 0.747 (inactive)
z-score [13]: 0.19 (inactive)
z-score [14]: 2.53 (inactive)
composite z-score [15]: 1.56
z-score [16]: 0.0208 (inactive)
composite z-score [17]: -0.082
composite z-score [18]: 1.09
composite z-score [19]: 1.14
composite z-score [20]: -0.108

COc1ccc(CCNC(=O)[C@@H]2c3ccccc3C(=O)N(Cc3ccc(OC(F)(F)F)cc3)[C@H]2c2ccc(CO)cc2)cc1
composite z-score [1]: 0.111
composite z-score [2]: 0.321
composite z-score [3]: -0.0937
composite z-score [4]: 0.252
composite z-score [5]: 0.0125
composite z-score [6]: 0.75
composite z-score [7]: 0.882
z-score [8]: -2.61 (inactive)
composite z-score [9]: 0.322
composite z-score [10]: -0.0672
composite z-score [11]: 1.55
z-score [12]: -0.392 (inactive)
z-score [13]: -0.51 (inactive)
z-score [14]: -0.0066 (inactive)
composite z-score [15]: 2.48
z-score [16]: -0.652 (inactive)
composite z-score [17]: -0.169
composite z-score [18]: 0.54
composite z-score [19]: 0.342
composite z-score [20]: -0.0967

COc1ccc(NN2C(C(O)c3ccc(OC)c(OCc4ccccc4)c3)C=CC3C(=O)N(C4CCCCC4)C(=O)C32)cc1 (stereo not given)
composite z-score [1]: 0.243
composite z-score [2]: -0.116
composite z-score [3]: 0.136
composite z-score [4]: 0.395
composite z-score [5]: 1.56
composite z-score [6]: 1.4
composite z-score [7]: 0.936
z-score [8]: 0.0498 (inactive)
composite z-score [9]: 0.857
composite z-score [10]: 0.0749
composite z-score [11]: 1.3
z-score [12]: -0.352 (inactive)
z-score [13]: 0.225 (inactive)
z-score [14]: -0.724 (inactive)
composite z-score [15]: 3.24
z-score [16]: 0.644 (inactive)
composite z-score [17]: 0.0225
composite z-score [18]: 0.181
composite z-score [19]: 1.05
composite z-score [20]: -0.0688

O=C(CS)NCCCCCCNC(=O)[C@H]1C[C@H]2C(=O)NCC(=O)N2[C@H]1c1ccc(O)cc1
composite z-score [1]: 0.249
composite z-score [2]: -0.465
composite z-score [3]: -0.137
composite z-score [4]: 0.263
composite z-score [5]: -0.355
composite z-score [6]: 1.22
composite z-score [7]: 1.32
z-score [8]: -0.348 (inactive)
composite z-score [9]: -0.346
composite z-score [10]: 0.0201
composite z-score [11]: 0.16
z-score [12]: -0.408 (inactive)
z-score [13]: 0.0177 (inactive)
z-score [14]: 0.505 (inactive)
composite z-score [15]: 1.46
z-score [16]: -0.449 (inactive)
composite z-score [17]: -0.0903
composite z-score [18]: 0.384
composite z-score [19]: 0.0288
composite z-score [20]: -0.136

O=C1N(CCS(=O)(=O)c2ccccc2)c2ccccc2C[C@@]12COC(c1ccc(OCCCO)cc1)=N2
composite z-score [1]: -0.178
composite z-score [2]: 0.858
composite z-score [3]: 0.0887
composite z-score [4]: 0.322
composite z-score [5]: 1.33
composite z-score [6]: 1.11
composite z-score [7]: 1.33
z-score [8]: 1.18 (inactive)
composite z-score [9]: 0.971
composite z-score [10]: 0.075
composite z-score [11]: 1.47
z-score [12]: 0.631 (inactive)
z-score [13]: -1.07 (inactive)
z-score [14]: 1.14 (inactive)
composite z-score [15]: 2.9
z-score [16]: -0.405 (inactive)
composite z-score [17]: 0.456
composite z-score [18]: 0.75
composite z-score [19]: 1.07
composite z-score [20]: 0.242

COCCOC(=O)N1C(=O)[C@@]2(c3cc(C#CC4=CCCCC4)ccc31)[C@H](C(=O)N1CCc3cc(OC)c(OC)cc3C1)[C@H]1C(=O)O[C@H](c3ccccc3)[C@H](c3ccccc3)N1[C@@H]2c1ccccc1OCCO
composite z-score [1]: 0.243
composite z-score [2]: 0.0781
composite z-score [3]: -0.0867
composite z-score [4]: -0.205
composite z-score [5]: 0.138
composite z-score [6]: -0.442
composite z-score [7]: 1.06
z-score [8]: 0.801 (inactive)
composite z-score [9]: 0.186
composite z-score [10]: -0.0645
composite z-score [11]: 1.01
z-score [12]: 1.51 (inactive)
z-score [13]: 1.35 (inactive)
z-score [14]: 2.78 (inactive)
composite z-score [15]: 1.97
z-score [16]: 0.982 (inactive)
composite z-score [17]: 0.0906
composite z-score [18]: 1.16
composite z-score [19]: 1.09
composite z-score [20]: 0.0238

COCCCNC(=O)[C@@]1(CCC(=O)OC(C)(C)C)N=C(c2ccc(OCCCO)cc2)O[C@H]1c1ccccc1CN=[N+]=[N-]
composite z-score [1]: -0.073
composite z-score [2]: -0.158
composite z-score [3]: -0.0724
composite z-score [4]: 0.527
composite z-score [5]: 1.67
composite z-score [6]: 1.59
composite z-score [7]: 1.27
z-score [8]: 2.42 (inactive)
composite z-score [9]: 1.53
composite z-score [10]: 0.238
composite z-score [11]: 1.26
z-score [12]: -0.187 (inactive)
z-score [13]: -0.738 (inactive)
z-score [14]: -0.363 (inactive)
composite z-score [15]: 3.74
z-score [16]: 0.316 (inactive)
composite z-score [17]: 0.194
composite z-score [18]: 0.624
composite z-score [19]: 1.06
composite z-score [20]: 0.305

Cc1cc(C)c(C(O)C2C=CC3C(=O)N(c4ccccc4)C(=O)C3N2Nc2ccc(C#N)cc2)c(C)c1 (stereo not given)
composite z-score [1]: 0.624
composite z-score [2]: 0.36
composite z-score [3]: 0.111
composite z-score [4]: 0.783
composite z-score [5]: 1.58
composite z-score [6]: 1.74
composite z-score [7]: 1.15
z-score [8]: -1.08 (inactive)
composite z-score [9]: 1.73
composite z-score [10]: 0.167
composite z-score [11]: 1.12
z-score [12]: 0.674 (inactive)
z-score [13]: 0.788 (inactive)
z-score [14]: 2.16 (inactive)
composite z-score [15]: 3.52
z-score [16]: 0.111 (inactive)
composite z-score [17]: 0.512
composite z-score [18]: -0.0482
composite z-score [19]: 1.05
composite z-score [20]: 0.0905
